Compound activity (PubChem BioAssay)
CYP2C19 act = cytochrome P450 2C19 (human) activation | P33261 | recombinant CYP2C19, luciferin-H EGE luminescence; hits give high values; 0 = fully inhibited enzyme, 1 = untreated enzyme | activation factor at 5 µM | 96,000 tested, under 10 active | AID 1025;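 active = activation factor of at least 2 at 5 µM in the primary screen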;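 also: 0 = wells with 2.5 mM tranylcypromine and 1 = vehicle-only wells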
CYP2C9 inhib = human CYP2C9 inhibition; P11712; CYP2C9 Supersomes, luciferin-H conversion, luminescence; inhibition, % at 5 µM; 96,000 compounds, 20% hits; AID 777;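 active = blocking of liver enzyme CYP2C9 beyond about 50% at 5 µM, limit read from the data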
Cav3 T inh = inhibitors of human Cav3.2 T-type calcium channel | O95180 | Cav3.2-expressing cells, Fluo-4 calcium fluorescence FDSS; hits give low values | B-score at 10 µM | 100,000 compounds, 4% hits;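 active = single-dose well whose peak fluorescence ratio is a statistical outlier from its plate by either plate-standardised score or position-corrected B-score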
Target sequence (O95180 whole entry, looked up): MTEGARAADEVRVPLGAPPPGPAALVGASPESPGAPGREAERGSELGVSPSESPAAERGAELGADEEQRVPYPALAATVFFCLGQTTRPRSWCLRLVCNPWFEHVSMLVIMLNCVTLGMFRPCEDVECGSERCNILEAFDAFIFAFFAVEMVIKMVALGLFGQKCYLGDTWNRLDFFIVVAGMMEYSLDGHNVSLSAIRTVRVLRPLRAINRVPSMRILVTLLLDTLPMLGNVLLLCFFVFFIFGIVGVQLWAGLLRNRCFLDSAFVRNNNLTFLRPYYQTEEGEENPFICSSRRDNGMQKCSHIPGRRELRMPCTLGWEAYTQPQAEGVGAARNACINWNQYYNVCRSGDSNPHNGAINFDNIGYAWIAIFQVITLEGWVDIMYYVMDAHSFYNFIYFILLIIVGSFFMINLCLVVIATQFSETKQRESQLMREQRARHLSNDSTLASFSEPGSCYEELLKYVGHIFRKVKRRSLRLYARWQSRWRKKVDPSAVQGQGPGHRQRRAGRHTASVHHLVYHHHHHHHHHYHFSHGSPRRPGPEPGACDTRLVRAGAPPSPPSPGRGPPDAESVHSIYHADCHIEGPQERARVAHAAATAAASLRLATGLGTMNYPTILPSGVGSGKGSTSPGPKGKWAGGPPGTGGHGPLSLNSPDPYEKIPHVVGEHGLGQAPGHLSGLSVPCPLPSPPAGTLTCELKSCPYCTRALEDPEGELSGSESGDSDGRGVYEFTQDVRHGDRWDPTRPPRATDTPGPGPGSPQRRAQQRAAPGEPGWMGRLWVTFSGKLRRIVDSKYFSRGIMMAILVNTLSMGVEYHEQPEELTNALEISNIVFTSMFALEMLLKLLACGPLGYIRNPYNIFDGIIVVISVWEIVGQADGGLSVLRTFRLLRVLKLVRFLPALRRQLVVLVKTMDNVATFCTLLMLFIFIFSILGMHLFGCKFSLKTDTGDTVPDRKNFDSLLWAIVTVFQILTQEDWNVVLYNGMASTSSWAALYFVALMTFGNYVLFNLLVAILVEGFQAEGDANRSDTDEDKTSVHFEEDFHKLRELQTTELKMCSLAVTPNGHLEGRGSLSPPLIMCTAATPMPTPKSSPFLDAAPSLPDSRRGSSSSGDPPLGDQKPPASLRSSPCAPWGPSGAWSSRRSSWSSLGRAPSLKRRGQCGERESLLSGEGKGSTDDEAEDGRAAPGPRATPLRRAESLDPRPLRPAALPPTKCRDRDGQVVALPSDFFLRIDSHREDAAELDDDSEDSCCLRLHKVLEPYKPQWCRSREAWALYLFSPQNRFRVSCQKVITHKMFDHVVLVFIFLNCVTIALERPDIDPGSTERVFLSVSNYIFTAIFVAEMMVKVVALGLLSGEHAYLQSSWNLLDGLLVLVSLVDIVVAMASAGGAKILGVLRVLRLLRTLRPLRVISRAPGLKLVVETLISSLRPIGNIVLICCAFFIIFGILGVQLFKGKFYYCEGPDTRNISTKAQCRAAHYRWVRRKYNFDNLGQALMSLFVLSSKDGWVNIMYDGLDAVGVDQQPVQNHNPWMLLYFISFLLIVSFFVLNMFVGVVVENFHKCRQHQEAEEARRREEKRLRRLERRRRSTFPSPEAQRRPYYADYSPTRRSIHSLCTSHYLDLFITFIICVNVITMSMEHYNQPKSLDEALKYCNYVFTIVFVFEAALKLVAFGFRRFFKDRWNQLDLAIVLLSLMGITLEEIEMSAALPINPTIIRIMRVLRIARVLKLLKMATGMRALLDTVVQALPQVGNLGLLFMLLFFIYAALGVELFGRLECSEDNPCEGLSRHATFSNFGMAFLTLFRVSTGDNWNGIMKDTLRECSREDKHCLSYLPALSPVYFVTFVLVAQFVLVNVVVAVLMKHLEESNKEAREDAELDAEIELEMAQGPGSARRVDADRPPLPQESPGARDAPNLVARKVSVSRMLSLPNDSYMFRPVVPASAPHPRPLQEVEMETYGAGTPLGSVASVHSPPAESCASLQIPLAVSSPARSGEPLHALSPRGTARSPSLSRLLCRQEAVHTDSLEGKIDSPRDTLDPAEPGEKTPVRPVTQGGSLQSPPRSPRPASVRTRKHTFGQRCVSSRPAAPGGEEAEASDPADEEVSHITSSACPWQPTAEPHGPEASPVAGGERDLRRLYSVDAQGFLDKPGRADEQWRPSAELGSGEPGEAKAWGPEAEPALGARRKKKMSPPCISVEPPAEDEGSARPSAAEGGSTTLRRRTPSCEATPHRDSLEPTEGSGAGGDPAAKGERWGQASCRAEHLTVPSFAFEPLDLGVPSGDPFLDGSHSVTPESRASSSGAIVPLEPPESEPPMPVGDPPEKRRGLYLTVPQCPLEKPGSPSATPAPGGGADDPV
CYP2C9 activ = increases human cytochrome P450 2C9 activity. 96,000 compounds, 1.4% hits. P11712. activation factor at 5 µM. recombinant CYP2C9, luciferin-H conversion, luminescence; hits give high values; factor 1 = untreated enzyme, 0 = blocked;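 active = activation factor of 2 or more for CYP2C9 at a 5 µM dose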;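 also: 0 = sulfaphenazole-blocked wells and 1 = vehicle-only wells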
CYP2C19 inhib = human CYP2C19 inhibition | 96,000 compounds, 21% hits | inhibition, % at 5 µM | P33261 | CYP2C19 Supersomes, luciferin-H EGE luminescence, 30 min;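 active = CYP2C19 inhibition above a set limit at 5 µM in the primary screen, cut at about 50% in these data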;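 also: plate controls were negative control wells for no effect and 2.5 mM tranylcypromine positive control for full effect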
The depositor's hits bear a star. Shown are actives, neighbours in structure and some others; about 27% of the full set was active somewhere.

Results for COc1ccc(C2CC(=O)c3cnc(NC(=O)c4ccccc4)nc3C2)cc1OC (stereo not drawn) ?
CYP2C19 act: 0.9; CYP2C9 inhib: 70.4*; Cav3 T inh: 0.186; CYP2C9 activ: 0.3; CYP2C19 inhib: 9.9

How did O=C(O)CSc1ncnc2sc3c(c12)CCC3 do in these assays?
CYP2C19 act: 1; CYP2C9 inhib: 5.6; CYP2C9 activ: 0.9; CYP2C19 inhib: -4.1

What do the screens show for `O=C1CC(C(=O)Nc2ncccn2)C(c2ccccc2)O1` (stereo not drawn)?
CYP2C19 act: 0.9; CYP2C9 inhib: -2.5; Cav3 T inh: 0.642; CYP2C9 activ: 1; CYP2C19 inhib: 9.5

How did O=C(CN1CCC(n2nnc3cc(F)ccc32)CC1)NCCc1ccccc1 do in these assays?
Cav3 T inh: 1.16

Results for COc1cc2c(C#N)c(N3CCc4ccccc4C3)nc(N)c2c(N)n1 ?
CYP2C19 act: 0.2; CYP2C9 inhib: 85.0*; Cav3 T inh: 0.397; CYP2C9 activ: 0.2; CYP2C19 inhib: 80.7*

What do the screens show for `O=C(OC(C(=O)NC1CCCCC1)c1ccccc1)c1ccco1` (stereo not drawn)?
Cav3 T inh: -0.36

Results for CCn1c(CNc2ccc(Cl)cc2)nnc1SCC(=O)NCc1ccccc1 ?
CYP2C19 act: 0.3; CYP2C9 inhib: 55.3*; Cav3 T inh: -3.48; CYP2C9 activ: 0.4; CYP2C19 inhib: 66.8*

How did CCN(CCCNC(=O)C1CCN(S(=O)(=O)c2cnc[nH]2)CC1)c1cccc(C)c1 do in these assays?
CYP2C19 act: 0.2; CYP2C9 inhib: 87.7*; Cav3 T inh: 0.231; CYP2C9 activ: 0.1; CYP2C19 inhib: 77.7*

Results for COc1cc(C2CC(=O)c3cnc(NC(=O)COc4ccccc4)nc3C2)cc(OC)c1OC (stereo not drawn) ?
CYP2C19 act: 0.9; CYP2C9 inhib: 19.1; Cav3 T inh: 0.235; CYP2C9 activ: 0.8; CYP2C19 inhib: 14.6

What do the screens show for `COc1ccc(CNCCSc2nnnn2C)cc1OC`?
CYP2C19 act: 0.9; CYP2C9 inhib: -25.6; Cav3 T inh: 0.783; CYP2C9 activ: 1.3; CYP2C19 inhib: 12.5

Results for O=C(O)CNC(=O)c1ccc(S(=O)(=O)N2CCOCC2)cc1 ?
CYP2C19 act: 1; CYP2C9 inhib: -2.2; Cav3 T inh: -0.0758; CYP2C9 activ: 1; CYP2C19 inhib: 1.2

What do the screens show for `COc1ccc(OC)c(-c2cc(C(=O)Nc3cc(C)on3)no2)c1`?
CYP2C19 act: 1.1; CYP2C9 inhib: -90.1; Cav3 T inh: -0.267; CYP2C9 activ: 1.9; CYP2C19 inhib: -11.9

Results for COC(=O)c1cccc(NC(=O)CCSc2ccc(Cl)cc2)c1C ?
CYP2C19 act: 0.6; CYP2C9 inhib: 21.2; Cav3 T inh: -0.781; CYP2C9 activ: 0.8; CYP2C19 inhib: 44.8

Results for COc1ccccc1CNC(=O)C1CC(c2ccccc2C(F)(F)F)=NO1 (stereo not drawn) ?
Cav3 T inh: 0.0372

How did CC(C)(C)OC(=O)CNC(=O)c1[nH]cnc1C(=O)N[C@@H](Cc1ccccc1)C(=O)OC(C)(C)C do in these assays?
Cav3 T inh: -1.62

Results for CCOC(=O)c1[nH]c2ccc(F)cc2c1NC(=O)CN1CCc2cc(OC)c(OC)cc2C1 ?
CYP2C19 act: 0.3; CYP2C9 inhib: 81.4*; CYP2C9 activ: 0.2; CYP2C19 inhib: 68.4*

How did O=C(CNC(=O)c1ccco1)NCC(=O)OCc1ccc(C(=O)Oc2ccc(Cl)cc2)cc1 do in these assays?
CYP2C19 act: 0.9; CYP2C9 inhib: 58.2*; Cav3 T inh: 0.383; CYP2C9 activ: 0.4; CYP2C19 inhib: 13.3

How did COc1ccc(-c2n[nH]c(=S)n2CC(C)C)cc1 do in these assays?
CYP2C19 act: 0.2; CYP2C9 inhib: 56.1*; Cav3 T inh: 0.0197; CYP2C9 activ: 0.4; CYP2C19 inhib: 78.5*

What do the screens show for `CC(C)c1ccc(C2CC(=O)c3cnc(N4CCc5ccccc5C4)nc3C2)cc1` (stereo not drawn)?
CYP2C19 act: 0.7; CYP2C9 inhib: 12.7; Cav3 T inh: -1.23; CYP2C9 activ: 0.9; CYP2C19 inhib: 33.6

Results for C=C1CCN([C@H](C(=O)NCc2ccco2)C(C)C)S(=O)(=O)c2ccccc21 ?
Cav3 T inh: 0.465

What do the screens show for `O=C(OCc1ccc2c(c1)OCO2)c1cccc(S(=O)(=O)N2CCCCC2)c1`?
CYP2C19 act: 0.1; CYP2C9 inhib: 99.3*; Cav3 T inh: -4.35; CYP2C9 activ: 0; CYP2C19 inhib: 92.5*

Results for COC(=O)c1ccc2nc(C(F)(F)F)[nH]c2c1 ?
CYP2C19 act: 0.7; CYP2C9 inhib: 44.6; Cav3 T inh: 0.487; CYP2C9 activ: 0.6; CYP2C19 inhib: 34.5

How did Cc1cc(OCC(=O)Nc2ccncc2)ccc1Br do in these assays?
CYP2C19 act: 0; CYP2C9 inhib: 99.2*; Cav3 T inh: -2.07; CYP2C9 activ: 0; CYP2C19 inhib: 100.4*

What do the screens show for `O=C1c2ccccc2C(=O)N1CC1c2ccccc2CCN1C(=O)C1CCCCC1` (stereo not drawn)?
CYP2C19 act: 0.3; CYP2C9 inhib: 27.1; Cav3 T inh: -2.48; CYP2C9 activ: 0.7; CYP2C19 inhib: 73.2*

How did O=C(NCc1ccco1)C12CN(Cc3ccccc3)CC1C(c1cccc([N+](=O)[O-])c1)=NO2 (stereo not drawn) do in these assays?
CYP2C19 act: 0.8; CYP2C9 inhib: 16.9; Cav3 T inh: -1.99; CYP2C9 activ: 0.8; CYP2C19 inhib: 20.5

How did Cc1ccc(C)c(N2CCN(C(=O)Cc3cn(C)c4ccccc34)CC2)c1 do in these assays?
CYP2C19 act: 0.5; CYP2C9 inhib: 4.3; Cav3 T inh: -5.38*; CYP2C9 activ: 1; CYP2C19 inhib: 46.2

How did CN(C)C(CNS(=O)(=O)c1ccc(Cl)cc1)c1cccnc1 (stereo not drawn) do in these assays?
CYP2C19 act: 0.5; CYP2C9 inhib: 16.1; Cav3 T inh: 0.0904; CYP2C9 activ: 0.8; CYP2C19 inhib: 51.8*

What do the screens show for `Cc1ccccc1N(CC(=O)NCCc1ccccc1)C(=O)c1ccc(N2CCCC2)nc1`?
CYP2C19 act: 0.4; CYP2C9 inhib: 95.0*; Cav3 T inh: -4.77*; CYP2C9 activ: 0.1; CYP2C19 inhib: 56.9*

What do the screens show for `COCCCn1c(SCC(=O)n2c(C)c(C)c3ccccc32)nnc1-c1ccoc1C`?
CYP2C19 act: 0.1; CYP2C9 inhib: -38.4; Cav3 T inh: -1.64; CYP2C9 activ: 1.4; CYP2C19 inhib: 88.8*

What do the screens show for `Cc1cc(C)cc(N2C(=O)N(c3ccccc3C)C3CS(=O)(=O)CC32)c1` (stereo not drawn)?
CYP2C19 act: 0.1; CYP2C9 inhib: 9.0; Cav3 T inh: 0.746; CYP2C9 activ: 0.9; CYP2C19 inhib: 93.6*

Results for O=C(c1ccccc1)c1ccc(Oc2ncccn2)cc1 ?
CYP2C19 act: 0.4; CYP2C9 inhib: 21.3; Cav3 T inh: -0.432; CYP2C9 activ: 0.8; CYP2C19 inhib: 62.6*

Results for Cc1cc2nc(SCCOC(=O)Nc3ccc(Cl)cc3)nc(C)c2cc1C ?
CYP2C19 act: 0.8; CYP2C9 inhib: 0.5; Cav3 T inh: -0.659; CYP2C9 activ: 1; CYP2C19 inhib: 16.5

What do the screens show for `CCn1c(SCc2nc3ccccc3[nH]2)nnc1-c1ccc(OC)cc1`?
CYP2C19 act: 0.2; CYP2C9 inhib: 26.7; Cav3 T inh: 0.0293; CYP2C9 activ: 0.7; CYP2C19 inhib: 81.9*

How did COC(=O)[C@@]1(Cc2ccc(OC)cc2)[C@H]2c3cc(C(=O)N4CCCC4)n(Cc4ccc(C)o4)c3C[C@H]2CN1C(=O)c1ccccc1 do in these assays?
Cav3 T inh: -1.53

What do the screens show for `CCOc1ccc(OCc2ccc(C(=O)O)o2)cc1`?
CYP2C19 act: 0.3; CYP2C9 inhib: 30.4; Cav3 T inh: 0.0386; CYP2C9 activ: 0.7; CYP2C19 inhib: 69.9*
